# Screening data as filed in PubChem.
# Sampled rows, rich in hits. Any-hit rate of the full collection: about 15%.
# ELG1 DNA repair: inhibitors of ELG1-dependent DNA repair in HEK293T cells; AID 504467; HEK293T ELG1-luciferase reporter, luminescence, 16 h; DNA damage induced by 5-fluorouridine; Potency, µM (series often up to 46.1 µM), without a hit: at the top dose activity change, negative = inhibition, most hits filed as inhibitors; 330,000 compounds, 2.3% hits; note: nearly all actives have a fitted effect of over 55% in size
#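 Luminescence from the luciferase reporter, measured 30 min after ONE-Glo reagent at room temperature, was the read-out. Beforehand, 2,000 cells per well were exposed for 16 hr at 37 °C to 5-fluorouridine together with compound or vehicle.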
# Gal4-VP16 FLuc: Gal4-VP16 reporter inhibition counter-screen | Drosophila S2 Gal4-VP16 UAS-luciferase, luminescence, 20 h | Potency, µM (doses to about 53.6 µM), for the others: at the highest dose activity, negative = inhibition, most hits filed as inhibitors | 310,000 compounds, 3.5% hits | AID 2546;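 note: Gal4-VP16 expression switched on by copper sulfate through the metallothionein promoter; nearly all actives have a fitted effect of over 50% in size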
# DT40 TDP1 CPT: growth inhibition of DT40 Tdp1-/-;hTDP1 cells with camptothecin (screen for TDP1 inhibitors) | AID 686979 | 420,000 compounds, 12% hits | chicken DT40 Tdp1-/-;hTDP1 cells + 20 nM CPT, ATP luminescence, 48 h | Potency, µM (doses to about 46.2 µM), inactives show at the highest dose activity change, negative = growth inhibition, hits mostly inhibitors; note: nearly all actives have a fitted effect of over 55% in size
#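 Chicken DT40 Tdp1-/- cells stably complemented with human TDP1 were seeded at 400 cells/well in medium containing 20 nM camptothecin, exposed to pin-transferred compounds, and grown at 37 °C for at least 48 hr. Viability was read as ATP luminescence.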
# RORg inh: inhibitors of mouse ROR gamma transcriptional activity; 310,000 compounds, 5.4% hits; Drosophila S2 Gal4-RORgamma UAS-luciferase reporter, 20 h; Potency, µM (series often up to 53.6 µM), for inactives: at the top dose activity change, negative = inhibition, actives largely listed as inhibitors; P51450; note: nearly all actives have a fitted effect of over 60% in size
#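 A Gal4/UAS one-hybrid system in insect cells: metallothionein-promoter Gal4–ROR gamma fusion plus Photinus luciferase reporter. Copper sulfate 700 uM final, 20 hr ambient incubation, luminescent detection after 10 min with reagent.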
# 12-LOX inh: blocks human arachidonate 12S-lipoxygenase; P18054; purified 12hLO, xylenol orange hydroperoxide absorbance; Potency, µM (doses to about 108 µM), without a hit: at the highest dose activity change, negative = inhibition, actives largely listed as inhibitors; 580,000 compounds, 1.1% hits; AID 1671190
# Target sequence (P18054 whole entry, looked up): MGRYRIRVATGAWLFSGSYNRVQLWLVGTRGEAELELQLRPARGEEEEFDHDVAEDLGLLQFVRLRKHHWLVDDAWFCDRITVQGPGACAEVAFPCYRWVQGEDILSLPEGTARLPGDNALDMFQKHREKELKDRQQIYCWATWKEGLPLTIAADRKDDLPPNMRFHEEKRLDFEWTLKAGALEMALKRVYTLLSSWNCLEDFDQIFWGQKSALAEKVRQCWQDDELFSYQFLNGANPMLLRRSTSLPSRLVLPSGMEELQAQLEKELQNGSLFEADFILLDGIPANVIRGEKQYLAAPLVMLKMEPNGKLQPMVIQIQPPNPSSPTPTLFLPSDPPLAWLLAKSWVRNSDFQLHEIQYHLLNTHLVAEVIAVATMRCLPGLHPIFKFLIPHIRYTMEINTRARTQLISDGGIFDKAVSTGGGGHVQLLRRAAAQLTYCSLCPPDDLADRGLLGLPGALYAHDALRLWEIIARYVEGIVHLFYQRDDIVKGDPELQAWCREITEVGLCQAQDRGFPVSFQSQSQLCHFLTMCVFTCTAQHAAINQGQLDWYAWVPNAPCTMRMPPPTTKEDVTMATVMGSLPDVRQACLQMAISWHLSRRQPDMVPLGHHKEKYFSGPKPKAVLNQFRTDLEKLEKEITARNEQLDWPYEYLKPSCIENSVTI
#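 Hydroperoxide product was detected by ferrous iron/xylenol orange as the 573 to 405 nm absorbance ratio. Arachidonic acid at 40 uM (final) was turned over for 30 min at room temperature by 150 nM human 12hLO, pH 7.0 Hepes buffer, after 15 min compound preincubation.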
# TDP1 cell noCPT: qHTS for Inhibitors of human tyrosyl-DNA phosphodiesterase 1 (TDP1): qHTS in cells in absence of CPT; DT40 Tdp1-/- hTDP1 cells, no CPT, ATP luminescence, 48 h; Potency, µM (titrated, usually from 46.2 µM), for the others: at the highest dose activity change, negative = growth inhibition, actives largely listed as inhibitors; 420,000 compounds, 15% hits; note: nearly all actives have a fitted effect of over 55% in size
#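 No-CPT arm: Tdp1-/-;hTDP1 DT40 cells (400/well) plus compounds, incubated ≥48 hr at 37 °C. Readout CellTiter-Glo luminescence.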
# Starred values were filed as active, the others as inactive; ? = inconclusive; . = no result given; [ ] = remark or other dose. Calls come from the whole dose curve; as a rule, active = well fitted curve in the direction sought with a large enough effect; inconclusive = small, poorly fitted or top-dose-only effect, or another doubt; inactive = no such curve, though single readings can be large; an effect the other way counts as inactive or inconclusive. % is set by controls: 0 for no effect and ±100 for the full control effect; potency is the fitted concentration of half-maximal effect.
SMILES,ELG1 DNA repair,Gal4-VP16 FLuc,DT40 TDP1 CPT,RORg inh,12-LOX inh,TDP1 cell noCPT
O=[N+]([O-])c1ccc(C(O)CN=Cc2ccc(O)cc2O)cc1 (configuration not stated),?,?,23.1µM*,?,?,?
CN(C)C(=S)NC1CCS(=O)(=O)C1 (configuration not stated),5.8%,-6.9%,3.0%,-7.9%,-3.8%,3.5%
CC1CCN(CC(O)COc2ccc(-c3ccccc3)cc2)CC1 (configuration not stated),-6.4%,6.7%,?,-7.9%[1.91 µM],-4.3%,18.4µM*
CC(=O)N1C[C@@H](CO)[C@H](NC(=O)c2ccccc2)C1,.,.,.,.,8.8%,.
CCCCOC(=O)C1=C(C)NC(=O)NC1c1cccc([N+](=O)[O-])c1 (configuration not stated),6.51µM*,-0.5%,?,?,0.0%,-20.9%
O=C(c1ccc(Cl)cc1)N1CCN(CCOc2ccccc2)CC1,-22.2%,?,-0.3%,25.6%,0.0%,-12.1%
CN=C1c2c(-c3ccccc3)c3cc(OC)ccc3n2CCN1C,24.9%,?,23.1µM*,0.3%,-17.8%,18.4µM*
CC(C)CC(C(=O)NCCc1ccccc1)N1Cc2ccccc2C1=O (configuration not stated),.,.,?,.,0.0%,20.6µM*
O=C(NC(c1ccccc1)C(Cl)Cl)c1ccccc1 (configuration not stated),-9.1%,16.0%,-11.5%,34.4%,0.9%,-7.6%
CN(C)CCCN(C(=O)c1ccc([N+](=O)[O-])s1)c1nc2cc3c(cc2s1)OCCO3,?,?,2.91µM*,12.6µM*,-18.7%,3.26µM*
CCOC(=O)c1ccc(N2CN(CCc3ccccc3)CNC2=S)cc1,17.3%,?,16.4µM*,?,44.7µM*,?
CCOc1ccc(C2C(C#N)=C(N)SC(N)=C2C#N)c(OCC)c1,5.5%,?,?,12.6µM*,?,?
CCc1sc(C(=O)N2CCCCCC2)cc1Br,.,.,.,.,-3.9%,.
[N-]=[N+]=NC(c1ccccc1)C(NC(=O)c1cc(C(F)(F)F)cc(C(F)(F)F)c1)c1ccccc1 (configuration not stated),.,.,?,.,0.0%,23.1µM*
CCOC(=O)c1cc(-c2ccccc2)n(CC(=O)Nc2ccc(OC)cc2)c1C,-1.8%,10.7%,-29.1%,-12.7%,8.3%,?
O=C(CCC(=O)NC1CCCCC1)NCc1ccc(F)cc1,-3.5%,-2.5%,7.5%,?,23.2%,9.9%
Cc1cc(C)c2oc(C(=O)Nc3ccc(S(=O)(=O)Nc4cc(C)nc(C)n4)cc3)cc(=O)c2c1,.,.,.,.,23.4%,.
O=C(Cc1cccc(Cl)c1)N1CCC(c2nn(-c3ccccc3)c(=O)[nH]2)CC1,.,.,.,.,-8.5%,.
C[C@H](NC(=O)c1[nH]cnc1C(=O)Nc1ccc(Cl)cc1)C(=O)OC(C)(C)C,?,1.41µM*,?,1µM*,.,?
COc1ccccc1NC(=O)NCc1ccco1,19.1%,-10.5%,-15.8%,0.8%,11.5%,?
CN(C)C[C@@H]1CN(c2ncccn2)C[C@H]1NC(=O)c1cnn(C)c1,.,.,.,.,55.8%,.
O=C(Cn1nc2c(cc1=O)CCCCC2)NCCc1ccc(O)cc1,.,.,.,.,29.5%,.
CC(C)CCNC(=O)C1CCN(Cc2cccc(OCc3ccccc3)c2)CC1,?,5.3%,-19.9%,43.4%,-19.5%,?
O=C(NCc1ccccc1)c1ccccc1Nc1ccccc1,.,.,.,.,-6.5%,.
Cc1ccc(C(=O)Cn2c(C(=O)/C=C/c3ccccc3)nc3ccccc32)cc1,16.6%,1.2%,16.4µM*,-1.8%,-6.3%,16.4µM*
SMILES,ELG1 DNA repair,Gal4-VP16 FLuc,DT40 TDP1 CPT,RORg inh,12-LOX inh,TDP1 cell noCPT
Cc1ccc(-c2csc3nc(SCC(=O)N(C)C)n(Cc4ccccc4)c(=O)c23)cc1,20.6µM*,-17.2%,11.6µM*,-6.8%,1.0%,13µM*
Cc1ccc2nc3c(cc2c1)c(C)nn3-c1ccccc1,6.7%,9.1%,-0.4%,12.6%,-1.9%,-18.8%
CC1=C/C(=C/N(C)c2ccccc2)C(=O)S1,?,21.0%,20.6µM*,5.1%,?,25.9µM*
COc1ccc(-n2cc(-c3ccc(OC(F)F)cc3)[n+]3c2CCCCC3)cc1,5.17µM*,-8.5%,1.3µM*,11.0%,-5.4%,0.82µM*
O=C(N/N=C/c1ccco1)C1COc2ccccc2O1 (configuration not stated),?,12.2%,-2.0%,-2.3%,-11.0%,-25.3%
N#Cc1c(-c2ccccc2)c(-c2ccccc2)n(Cc2ccco2)c1NC(=O)c1cccs1,-1.3%,-1.6%,11.2µM*,-0.3%,0.0%,?
CSc1ccc(/C=C/C(=O)c2ccc(NC(=O)c3ccccc3Cl)cc2)cc1,.,.,.,.,-9.6%,.
Oc1ccc(NCc2cccc(OCc3ccc(F)cc3)c2)cc1,?,?,23.1µM*,10µM*,182.5%,18.4µM*
CN(C)C(=O)c1ccc(-c2nccc(NCc3ccccc3)n2)cc1,.,-6.8%,?,1.3%,44.7µM*,-28.4%
CNS(=O)(=O)c1cc(-c2nn3c(C)nnc3c3ccccc23)ccc1C,.,.,?,.,-3.0%,?
CC1=C(C(=O)OCc2ccc3c(c2)OCO3)C(c2cccc([N+](=O)[O-])c2)NC(=O)N1 (configuration not stated),7.3µM*,-12.0%,?,16.0%,-7.3%,?
COc1ccccc1-c1nccc(Nc2ccc(F)cc2)n1,.,6.0%,23.1µM*,5.9%,?,?
O=C(CSc1cnc2ccccc2n1)Nc1ccc2c(c1)OCCCO2,.,.,.,.,16.3%,.
O=C(NCc1cccnc1)C1c2ccccc2C(=O)N(Cc2ccccc2)C12CCCCC2 (configuration not stated),.,.,.,.,2.7%,.
Cc1cc(-c2n[nH]c(=S)n2/N=C/c2c[nH]c3ccccc23)n[nH]1,-3.4%,-3.4%,2.8%,8.0%,?,?
O=C(NCc1ccco1)c1cccc2c1C(=O)c1ccc(/C=C/c3ccccc3)cc1S2(=O)=O,?,.,?,.,?,23.1µM*
OCCC1CN(Cc2cnc(-c3ccc(Cl)cc3)nc2)CCN1C1CCCCC1 (configuration not stated),?,2.7%,?,6.6%,-7.8%,20.6µM*
C/C(=N\NC(=O)C1COc2ccccc2O1)c1cccs1 (configuration not stated),?,6.9%,-27.7%,-10.7%,3.6%,0.4%
CCC1CN(S(=O)(=O)c2cc(-c3onc(C)c3C)ccc2C)c2cc(Cl)ccc2O1 (configuration not stated),.,.,14.6µM*,.,?,14.6µM*
CCOc1ccccc1N1CSC2=C(C#N)C(c3c(OC)ccc4ccccc34)CC(=O)N2C1 (configuration not stated),-1.6%,?,?,?,3.16µM*,20.6µM*
CCC(=O)Nc1ccc(C(C)NCc2ccsc2)cc1 (configuration not stated),.,.,.,.,-10.6%,.
COc1cccc(/C=C/c2nc(C#N)c(NCCCN3CCOCC3)o2)c1,.,.,.,.,-27.9%,.
